Screening data from PubChem.
Most compounds without a hit are left out; they make up all but 6.5% or so of the library.
A340 absorber – absorbance at 340 nm | compound absorbance at 340 nm, fold over control | 65,000 tested, under 10 active | AID 708 | fold change at 10 µM;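 active means at 10 µM dose, initial 340 nm absorbance at least 2 fold that of control wells; inactive means change under 2 fold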;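 further: initial absorbance extrapolated from kinetic A340 decline of NADH oxidation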
Spn PMK inh – S. pneumoniae PMK inhibition. inhibition, % at 10 µM. purified PMK, PK/LDH-coupled NADH absorbance 340 nm. actives 0.49% (n = 65,000). AID 539;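 active means top-ranked compounds by inhibition in the single 10 µM screen, taking a fixed number of the strongest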;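 further: 0% = full reaction with DMSO carrier and 100% = background rate without enzyme reaction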
Spn DPM-DC inh – blocks S. pneumoniae diphosphomevalonate decarboxylase | purified DPM-DC, PK/LDH coupled NADH fluorescence | calls only at 10 µM | actives 0.49% (n = 65,000);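 active means the 320 compounds with the highest percent inhibition in the single-dose primary screen, excluding strongly autofluorescent ones, cut at about 32% in these data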;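 further: kinetic rate of NADH fluorescence loss reporting ADP formed by the decarboxylase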
Spn MK inh – S. pneumoniae mevalonate kinase inhibition | actives 0.48% (n = 65,000) | inhibition, % at 10 µM | purified MK, PK/LDH-coupled NADH absorbance 340 nm;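 active means ranked among the strongest by inhibition in the single 10 µM screen, a fixed top-ranked set picked for dose follow-up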
NADH enzymes – inhibitors of enzymes used to reach an NAD/NADH endpoint. IC50, µM (doses to about 10 µM), inactives show at the highest dose inhibition. actives 0.02% (n = 65,000). coupled PK/LDH NADH assays, four targets. AID 774;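 active means single-dose screening hits from any of four coupled enzyme assays that gave an IC50 when retested across doses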;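 further: the DPM-DC format reads NADH fluorescence rather than 340 nm absorbance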
Fluor 339 460 – intrinsic fluorescence of library compounds, ex339/em460 – biochemical, MLSMR library, data from DPM-DC assay, artefact control, profiling panel; fluorescence fold increase at 10 µM; actives 5.5% (n = 65,000); compound autofluorescence, ex339/em460 nm, NADH buffer; active compounds read high; 1 = no-compound wells, NADH background;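 active means at 10 µM, mean starting fluorescence two-fold or more over control wells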;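 further: signal is the first read of a kinetic run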
* hit, by the source's call; i = inactive; nt = not tested or not shown; + = active, no number.

SMILES	A340 absorber	Spn PMK inh	Spn DPM-DC inh	Spn MK inh	NADH enzymes	Fluor 339 460
O=C(Cc1c[nH]c2ccccc12)Nc1nc2ccccc2[nH]1	1	15	i	4	9%	1.3
O=C1C(Cl)=C(NCC2CCCO2)C(=O)N1Cc1ccccc1 (stereo not drawn)	1	13	+	7	22%	0.57
O=S(=O)(c1ccccc1)c1nc(-c2cccs2)oc1NCC1CCCO1 (stereo not drawn)	1.1	5	i	0	3%	1.1
COc1ccccc1-c1ccc(C(=O)O)o1	1	12	i	0	9%	3.3*
CC(=O)Nc1ccc(S(=O)(=O)NC(CC(=O)O)c2ccc(OC(C)C)cc2)cc1 (stereo not drawn)	0.99	19	i	0	7%	1.1
CC(=O)NC(CCS(C)(=O)=O)C(=O)Nc1ccc(C)c(F)c1 (stereo not drawn)	1	10	i	0	3%	1.1
O=C(Nc1ccc(F)cc1F)c1noc2c1CCC2	1	4	i	3	2%	1.1
COc1ccc2[nH]cc(CCNC(=O)C3CCCNC3=O)c2c1 (stereo not drawn)	1	0	i	5	2%	1.1
Cc1cccn2c(=O)c3cc(C(=O)NCc4ccco4)c(=N)n(CCOCCO)c3nc12	1	17	nt	0	9%	5*
COC(=O)c1[nH]c2ccc(F)cc2c1NS(=O)(=O)c1ccc(OC)cc1OC	1	5	i	5	3%	1.1
NC(=O)c1oc2ccccc2c1NC(=O)c1ccco1	1.1	0	i	3	1%	1.1
COc1cc(OC)c(NC(=O)c2ccco2)cc1Cl	0.99	5	i	9	11%	1
CC(=O)c1cccc(NC(=O)c2cc(C(C)C)on2)c1	1.1	0	i	4	1%	1.1
CCN(CC)S(=O)(=O)c1cccc(C(=O)OCc2cc(=O)n3nc(C)sc3n2)c1	1	10	i	1	4%	1
CCOC(=O)c1[nH]c2cc3c(cc2c1NC(=O)CN1CCC2(CC1)OCCO2)OCO3	1.1	0	nt	2	1%	2.3*
Cc1cccn2c(=O)c3cc(C(=O)N(C)C)n(C)c3nc12	1.1	10	nt	8	9%	4.9*
COc1ccc(CC(=O)N(Cc2cc3cc(OC)ccc3[nH]c2=O)C(C)C)cc1	1.1	8	i	7	11%	2.6*
CCc1nc(Nc2ccncc2)c2oc3ccccc3c2n1	1.2	8	i	17	15%	2*
Cn1c(=O)[nH]c(=O)c2c1nc(NC1CCCCC1)n2CCO	1	1	i	0	1%	1.1
CCOC(=O)C1CCN(C(=O)c2cc3cc4cc(OC)ccc4nc3o2)CC1	1	11	nt	0	6%	5.1*
CCOc1ccc2[nH]c(=O)c(CN(CCO)C(c3nnnn3C3CCCCC3)C(C)C)cc2c1 (stereo not drawn)	1.1	5	i	5	3%	1.5
COC(=O)c1cc(-c2ccc3c(c2)OCO3)nc2ccccc12	1.1	8	nt	8	8%	2.2*
CN(C(=O)C1CCCO1)c1nnc(-c2ccccn2)s1 (stereo not drawn)	1.2	0	nt	1	1%	4.8*
COC(=O)c1[nH]c2ccc(Cl)cc2c1NC(=O)CCN1CCN(C2CCCCC2)CC1	1.1	0	i	4	3%	1.9
O=C(Nc1scc(-c2ccc(F)cc2)c1C(=O)O)c1ccco1	1.2	0	i	8	3%	1.1
SMILES	A340 absorber	Spn PMK inh	Spn DPM-DC inh	Spn MK inh	NADH enzymes	Fluor 339 460
Nc1nnnn1CC(=O)OCc1cccc(Br)c1	1	1	i	6	2%	1.1
CCCCNC(=O)c1cccc(C(=O)NCCCC)c1	1	6	i	10	5%	1.1
c1ccc2c(-c3nc4ncccc4o3)cccc2c1	1.1	4	nt	8	6%	3.8*
CCCc1cc(=O)oc2cc(Oc3ncccn3)ccc12	1.1	18	i	7	16%	3.4*
CCN1CCN(c2cc3c(cc2F)c(=O)c(C(=O)O)cn3C2CC2)CC1	1	23	nt	6	7%	2.2*
CCn1c(=N)c(C(=O)OC)cc2c(=O)n3ccccc3nc21	1	17	nt	6	12%	3.7*
CCc1nnc(NC(=O)c2ccc(S(=O)(=O)N(CC)CC)cc2)s1	1.1	3	i	0	1%	1
Cc1nc2sc(C(c3cccs3)N3CC(C)CC(C)C3)c(O)n2n1 (stereo not drawn)	1	4	i	0	0%	1
COc1cccc(-c2cc3nc(-c4ccccc4)cc(N4CCC5(CC4)OCCO5)n3n2)c1	1	13	nt	2	8%	2.1*
Cc1ccc2oc(=O)c3cc(C(=O)N4CCN(c5ncccn5)CC4)sc3c2c1	1.1	17	nt	5	11%	2.1*
Cc1cccn2c(=O)c3cc(C(=O)NCc4cccnc4)c(=N)n(C(C)C)c3nc12	1.1	7	nt	15	11%	3.7*
O=C(C1CC1)N1CCc2cc(S(=O)(=O)N3CCCc4ccccc43)ccc21	1	6	i	6	4%	1.1
O=C(Nc1cccc(Cl)c1)Nc1ccc2c(c1)OCO2	1.1	8	i	1	3%	1.1
Cc1cc(NCCOCCO)n2ncc(-c3ccc(Cl)cc3)c2n1	1	9	i	11	15%	2.6*
COc1ccccc1N(CN1CCCC1=O)C(=O)COc1ccccc1	1	2	i	0	1%	1.2
Cc1cccc2cc(C#N)c(SCC(=O)N3CCC(C)CC3)nc12	1	14	i	6	8%	1.1
Cc1cnc(-c2nnc(N(C)C(=O)C3CCCO3)s2)cn1 (stereo not drawn)	1	16	i	21	20%	2.3*
O=c1nc(-c2ccccc2)cc(-c2ccccc2)[nH]1	1.1	5	nt	0	3%	2.2*
O=C(O)c1cc(NCc2c(F)cccc2Cl)ccc1N1CCOCC1	1	4	i	5	6%	1.9
COc1ccc(-c2nc(NC(=O)CSc3nnc(C)s3)ns2)cc1	1.1	2	i	7	13%	2.8*
CCOc1ccc(C2CC(c3cccc(OC)c3OC)n3nnnc3N2)cc1Cl (stereo not drawn)	1	9	i	2	4%	1.1
Cc1ccccc1-n1c(SCc2cc(=O)n3ccccc3n2)nc2[nH]ncc2c1=O	1.1	9	i	3	4%	2.2*
